For 15 molecules, growth results are on record in PubChem BioAssay (NCI).

Holding throughout (assay): NCI-60 one-dose screen, 48 h (100 = growth as untreated, 0 = no growth, -100 = all killed)
What all share (conditions): 10 µM unless noted

For experiment [1], the system named is T-47D breast.
The test system of experiment [2] is BT-549 breast.
Experiment [3] concerns MDA-MB-435 melanoma.
Experiment [4] relates to SW-620 colon.
The test system of experiment [5] is MCF7 breast.
For experiment [6], the system named is HCT-116 colon.
For experiment [7], the system named is HCC-2998 colon.
The subject of experiment [8] is KM12 colon.

This is part of a sample that, as a whole, favours compounds with a hit. Of some 83,000 tested, about 20% had one in any assay.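 Single-concentration screen, 48 h exposure, 96-well plates. Endpoint: percent growth. Below 10 = active.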 Unmarked numbers belong to inactive results. Calls of active or inactive are those of the source.

In the case of `COc1ccc2[nH]c(O)c(C(=Nc3ccc(N(C)C(=O)CN4CCN(C)CC4)cc3)c3ccccc3)c2c1`, the growth in experiment [1] is 53.4%; in experiment [2], 35.8%; in experiment [3], 42.3%; in experiment [4] it was 16.8%; in experiment [5], 29%; in experiment [6], 11.1%. Also, the growth in experiment [7] was 34.3%; in experiment [8], 18.2%.
As for `N#Cc1nc2c(S(=O)(=O)c3ccc(Cl)cc3)c(N)n(Nc3cccc(Cl)c3)c2nc1C#N`, the growth in experiment [1] was 53.5%; in experiment [2], 47.8%; in experiment [3] it was 53%; in experiment [4], 35.9%; in experiment [5], 58.5%; in experiment [6] it was 32.9%. Also, the growth in experiment [7] was 82.3%; in experiment [8] it was 64.3%.
As for `COCCN(C(=O)c1ccc(F)cc1F)c1c(N)n(Cc2ccccc2)c(=O)[nH]c1=O`, the growth in experiment [1] is 103%; in experiment [2], 135%; in experiment [3] it was 105%; in experiment [4] it was 108%; in experiment [5], 108%; in experiment [6], 102%. Also, the growth in experiment [7] is 106%; in experiment [8], 105%.
In the case of `Cc1cc(N2CCCC2)nc(NCc2cc(Nc3ccnc4cc(Cl)ccc34)ccc2F)n1`, the growth in experiment [1] was -54.7% (active); in experiment [2], 55.2%; in experiment [3], -96.1% (active); in experiment [4], -71.1% (active); in experiment [5], -56.1% (active); in experiment [6], -76.3% (active). The growth in experiment [7] was -74.9% (active); in experiment [8] it was -58.8% (active).
For `CCCCOc1nc2ccccc2cc1C1CNC(=O)c2ccccc2N1` (stereo not given), the growth in experiment [1] was 20.9%; in experiment [2], 41%; in experiment [3], -63.8% (active); in experiment [4], 20.9%; in experiment [5], 21.2%; in experiment [6] it was 15.6%. Besides, the results for the growth in experiment [7] and in experiment [8] were 56.5% and 23.9%, respectively.
Take `Clc1cccc(Cl)c1C(Nc1nc2ccccc2s1)Nc1nc2ccccc2s1`: the growth in experiment [1] is 95.7%; in experiment [2] it was 92.1%; in experiment [3], 107%; in experiment [4], 106%; in experiment [5], 91.3%; in experiment [6] it was 99.1%. The growth in experiment [7] was 117%; in experiment [8], 98.7%.
Turning to `COC(=O)[C@]12CC[C@@H](C)[C@H](C)[C@@H]1C1=CC[C@@H]3[C@@]4(C)C(C=O)=C[C@@](C)(COC(C)=O)C4=CC[C@@]3(C)[C@]1(C)CC2`, the growth is -5.34% (active) in experiment [1]; -16% (active) in experiment [2]; -0.255% (active) in experiment [3]; -43.8% (active) in experiment [4]; 5.08% (active) in experiment [5]; -67.5% (active) in experiment [6]. Further, the growth was -14.6% (active) in experiment [7] and 2.7% (active) in experiment [8].
As for `COc1cccc(-c2nn(-c3ccccc3)cc2-c2ccnc(NCCNC(=O)Nc3ccc(Cl)c(Cl)c3)c2)c1`, the growth in experiment [1] was 12.6%; in experiment [2], -4.67% (active); in experiment [3], -66.9% (active); in experiment [4] it was 18.3%; in experiment [5] it was 6.67% (active); in experiment [6], 0.717% (active). Besides, the figures for the growth in experiment [7] and in experiment [8] were -37.1% (active) and -33.8% (active), respectively.
With `COc1ccc(-c2nc3ccc4[nH]ncc4c3c3c2CCCC3)cc1B(O)O`, the growth in experiment [1] was 46.9%; in experiment [2] it was 41.4%; in experiment [3] it was 32.4%; in experiment [4], 33.4%; in experiment [5], 60.1%; in experiment [6], 27%. Moreover, the values for the growth in experiment [7] and in experiment [8] were 69.8% and 42.7%, respectively.
With `O=c1[nH][n+](-c2ccc(Cl)cc2)no1`, the growth in experiment [1] is 26.9%; in experiment [2] it was 91.8%; in experiment [3] it was 30.8%; in experiment [4] it was 40.8%; in experiment [5], 58.4%; in experiment [6] it was 84.5%. Further, the growth in experiment [7] is 32.4%; in experiment [8], 31.3%.
On to `C=C(C)[C@@H]1CC[C@]2(C(=O)NC3CCCCC3)CC[C@]3(C)[C@H](CC[C@@H]4[C@@]5(C)CCC(=O)C(C)(C)[C@@H]5CC[C@]43C)[C@@H]12`, for which the growth in experiment [1] was 83.3%; in experiment [2], 92.8%; in experiment [3], 93.6%; in experiment [4] it was 93.6%; in experiment [5] it was 85.1%; in experiment [6] it was 76.3%. Moreover, the growth was 107% in experiment [7] and 96% in experiment [8].
As to `CN1CCN(C(=O)c2c3c(n4ccccc24)C(=O)c2ncccc2C3=O)CC1`, the growth is 93.3% in experiment [1]; 57.3% in experiment [2]; 76.1% in experiment [3]; 37.6% in experiment [4]; 26.9% in experiment [5]; 44.1% in experiment [6]. Besides, the growth was 70.9% in experiment [7] and 65.4% in experiment [8].
On to `COc1cc(Cn2ncc3ccc(NC(=O)c4cc5ccccc5oc4=N)cc32)cc(OC)c1OC`, for which the growth in experiment [1] was 39.6%; in experiment [2] it was 43.6%; in experiment [3], -16.1% (active); in experiment [4], 43.5%; in experiment [5], 25%; in experiment [6], 26.6%. Further, the results for the growth in experiment [7] and in experiment [8] were 85% and 32.5%, respectively.
Consider `FC(F)(F)c1cc(Nc2ccc3cc(OCCCN4CCOCC4)ccc3n2)ccc1Cl`, for which the growth in experiment [1] was 26%; in experiment [2], 87.9%; in experiment [3] it was 35%; in experiment [4] it was -13.7% (active); in experiment [5], 6.85% (active); in experiment [6], 14.5%. Besides, the growth was -18.5% (active) in experiment [7] and 16.7% in experiment [8].
Turning to `COc1ccc(NC(=O)c2nc(-c3cc(OC)c(OC)c(OC)c3)n(-c3cccc4ccccc34)n2)cc1OC`, the growth in experiment [1] was 50.3%; in experiment [2], 46.3%; in experiment [3], 47.4%; in experiment [4], 61.5%; in experiment [5], 26.2%; in experiment [6] it was 25.9%. In addition, the growth in experiment [7] was 47.4%; in experiment [8] it was 41.3%.
